Activity calls are given as the source filed them.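 Rule for the calls: active = compound whose remaining NAD level is above about 45 nM (limit read from the data); inactive = the rest.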 Positions of bridges follow the written chain, without caps; N, C: chain ends. Non-standard residues stand in square brackets, D forms with d. Residues, ends and D or L forms follow the SMILES beside them. ξ: configuration not given here. *: point of attachment. Heptanoyl(5-Me) = CCC(C)CCCC(=O)*; ξThr(3R) = C[C@@H](O)C(N)C(=O)O; dDab = NCC[C@@H](N)C(=O)O; Dab = NCC[C@H](N)C(=O)O
Molecular target: NAD(+) hydrolase SARM1 (Homo sapiens) (UniProt Q6SZW1)
Sequence (Q6SZW1 whole entry, looked up): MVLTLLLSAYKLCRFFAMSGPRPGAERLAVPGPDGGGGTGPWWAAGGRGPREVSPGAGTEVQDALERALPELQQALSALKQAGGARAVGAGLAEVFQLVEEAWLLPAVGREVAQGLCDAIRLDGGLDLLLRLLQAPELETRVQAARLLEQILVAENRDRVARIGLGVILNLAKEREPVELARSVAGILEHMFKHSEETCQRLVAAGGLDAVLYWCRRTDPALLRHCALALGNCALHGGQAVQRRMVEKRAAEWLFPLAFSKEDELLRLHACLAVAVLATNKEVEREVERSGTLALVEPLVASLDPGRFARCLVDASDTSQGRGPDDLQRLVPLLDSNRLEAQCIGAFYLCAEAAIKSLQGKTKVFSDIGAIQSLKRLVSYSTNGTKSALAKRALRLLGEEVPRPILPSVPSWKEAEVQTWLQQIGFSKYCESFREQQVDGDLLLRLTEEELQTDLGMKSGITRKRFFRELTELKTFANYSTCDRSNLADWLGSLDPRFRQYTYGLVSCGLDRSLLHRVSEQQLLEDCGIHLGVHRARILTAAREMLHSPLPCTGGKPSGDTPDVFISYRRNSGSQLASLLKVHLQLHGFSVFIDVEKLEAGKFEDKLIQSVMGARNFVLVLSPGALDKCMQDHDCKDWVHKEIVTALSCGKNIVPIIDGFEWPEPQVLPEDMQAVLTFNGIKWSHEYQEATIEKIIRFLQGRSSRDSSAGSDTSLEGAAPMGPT
Assay: SARM1 TIR NADase inhibitors, cell lysate, NAD-Glo luminescence (AID 1508614);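 note: higher remaining NAD means stronger inhibition of SARM1 NADase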
Conditions: SAM-TIR HEK293T lysate NADase, at 1 µM, active compounds read high

Row | Compound | remaining NAD
1 | CCCCCCCCCCCCCCCC(=O)OC[C@H](O)[C@H]1OC(=O)C(O)=C1O | 10 nM (inactive)
2 | Cc1ccc2c(Br)cc(Br)c(OC(=O)c3ccccc3)c2n1 | 10 nM (inactive)
3 | O=C(O)[C@H](O)[C@@H](O)[C@H](O)[C@H](O)CO | 10 nM (inactive)
4 | Oc1ccc(Cl)c2c1CCC2 | 10 nM (inactive)
5 | Cc1ncc(COP(=O)([O-])[O-])c(CN(CCN(CC(=O)[O-])Cc2c(COP(=O)([O-])[O-])cnc(C)c2[O-])CC(=O)[O-])c1[O-].[H+].[H+].[H+].[Mn+2].[Na+].[Na+].[Na+] | 10 nM (inactive)
6 | NC(=O)[C@@H]1CCCN1C(=O)[C@H](Cc1cnc[nH]1)NC(=O)[C@@H]1CCC(=O)N1 | 10 nM (inactive)
7 | C/C=C(\C)C(=O)OC1[C@H](OC(C)=O)C2(CO)C(CC1(C)C)C1=CCC3C4(C)CCC(O[C@@H]5O[C@H](C(=O)O)[C@@H](O[C@@H]6O[C@H](CO)[C@@H](O)[C@H](O)[C@H]6O)[C@H](O)[C@H]5O[C@H]5O[C@H](CO)[C@@H](O)[C@H](O)[C@H]5O)[C@](C)(CO)C4CCC3(C)[C@]1(C)C[C@H]2O (stereo not given in full) | 10 nM (inactive)
8 | OC[C@H]1O[C@@H](O[C@H]2[C@H](O)[C@@H](O)[C@@H](O)O[C@@H]2CO)[C@H](O)[C@@H](O)[C@H]1O | 10 nM (inactive)
9 | CC(=O)c1ccc2c(c1)N(CCCN1CCN(CCO)CC1)c1ccccc1S2 | 10 nM (inactive)
10 | CCC(C)CCCC(=O)N[C@@H](CCN)C(=O)N[C@H](C(=O)N[C@@H](CCN)C(=O)N[C@H]1CCNC(=O)C([C@@H](C)O)NC(=O)[C@@H](CCN)NC(=O)[C@H](CCN)NC(=O)[C@@H](CC(C)C)NC(=O)[C@@H](CC(C)C)NC(=O)[C@H](CCN)NC1=O)[C@@H](C)O (stereo partly drawn) ({Heptanoyl(5-Me)}-[Dab]T[Dab][Dab][Dab][dL][dL][Dab][dDab][ξThr(3R)]; lactam 4-C) | 10 nM (inactive)
11 | CC1/C=C/C=C/C=C/C=C/C=C/C=C/C=C/C(OC2O[C@H](C)[C@@H](O)[C@H](N)[C@@H]2O)CC(O)C(C(=O)O)C(O)CC(=O)CC(O)CC(O)CC(O)CC(=O)CCCC(=O)CC(=O)OC1C(C)CC(C)C(O)CC(=O)c1ccc(N)cc1 (stereo not given in full) | 10 nM (inactive)
12 | CCCCCCCCCC[N+](C)(C)Cc1ccccc1 | 10 nM (inactive)
13 | C[C@H]1C[C@H]2[C@@H]3CCC4=CC(=O)C=C[C@]4(C)[C@@]3(F)[C@@H](O)C[C@]2(C)[C@@]1(O)C(=O)COP(=O)(O)O | 10 nM (inactive)
14 | CCCCCCCCCC(=O)N[C@H]1[C@H](Oc2c3cc4cc2Oc2ccc(cc2Cl)[C@@H](O[C@@H]2O[C@H](CO)[C@@H](O)[C@H](O)[C@H]2NC(C)=O)[C@@H]2NC(=O)[C@H](NC(=O)[C@@H]4NC(=O)[C@H]4NC(=O)[C@@H](Cc5ccc(c(Cl)c5)O3)NC(=O)[C@@H](N)c3ccc(O)c(c3)Oc3cc(O)cc4c3)c3ccc(O)c(c3)-c3c(OC4O[C@H](CO)[C@@H](O)[C@H](O)[C@@H]4O)cc(O)cc3[C@@H](C(=O)O)NC2=O)O[C@H](CO)[C@@H](O)[C@@H]1O (stereo not given in full) | 10 nM (inactive)
15 | CCCCCCOC(=O)/N=C(\N)c1ccc(NCc2nc3cc(C(=O)N(CCC(=O)OCC)c4ccccn4)ccc3n2C)cc1 | 10 nM (inactive)
16 | CN(N=O)C(=O)N[C@@H](C=O)[C@@H](O)[C@H](O)[C@H](O)CO | 10 nM (inactive)
17 | C#C[C@]1(OC(C)=O)CC[C@H]2[C@@H]3CCC4=C/C(=N\O)CC[C@@H]4[C@H]3CC[C@@]21CC | 10 nM (inactive)
18 | CC(=O)OCC(=O)[C@@]1(O)CC[C@H]2[C@@H]3CCC4=CC(=O)C=C[C@]4(C)[C@@]3(Cl)[C@@H](Cl)C[C@@]21C | 10 nM (inactive)
19 | C[C@@H]1O[C@@H]1P(=O)(O)O | 10 nM (inactive)
20 | CCOC(=S)SSC(=S)OCC | 10 nM (inactive)

Row | Compound | remaining NAD
21 | CCC(=O)Oc1ccc2c(c1)CC[C@@H]1[C@@H]2CC[C@]2(C)[C@@H](OC(=O)CC)CC[C@@H]12 | 10 nM (inactive)
22 | Cc1cc2nc3c(=O)[nH]c(=O)nc-3n(C[C@H](O)[C@H](O)[C@H](O)COP(=O)(O)O)c2cc1C | 10 nM (inactive)
23 | OC[C@@H](O)[C@@H](O)CO | 10 nM (inactive)
24 | COc1ccc2nc([S@@](=O)Cc3ncc(C)c(OC)c3C)[nH]c2c1 | 10 nM (inactive)
25 | Nc1ncnc(Nc2ccc(Cl)cc2)n1 | 10 nM (inactive)
26 | CO/N=C(\C(=O)N[C@@H]1C(=O)N2C(C(=O)O)=C(CSc3nnnn3C)CS[C@H]12)c1csc(N)n1 | 10 nM (inactive)
27 | CCCCCCCCCC(=O)N[C@@H](Cc1c[nH]c2ccccc12)C(=O)N[C@@H](CC(N)=O)C(=O)N[C@@H](CC(=O)O)C(=O)N[C@@H]1C(=O)NCC(=O)N[C@@H](CCCN)C(=O)N[C@@H](CC(=O)O)C(=O)N[C@H](C)C(=O)N[C@@H](CC(=O)O)C(=O)NCC(=O)N[C@H](CO)C(=O)N[C@@H]([C@H](C)CC(=O)O)C(=O)N[C@@H](CC(=O)c2ccccc2N)C(=O)O[C@@H]1C | 10 nM (inactive)
28 | CCC(=O)OCC(=O)[C@@]1(OC(=O)CC)[C@H](C)C[C@H]2[C@H]3[C@H]([C@@H](O)C[C@@]21C)[C@@]1(C)C=CC(=O)C=C1C[C@H]3Cl | 10 nM (inactive)
29 | CO[C@H]1C[C@H](O[C@H]2[C@H](C)O[C@@H](O[C@@H]3/C(C)=C/C[C@@H]4C[C@@H](C[C@]5(C=C[C@H](C)[C@@H](C6CCCCC6)O5)O4)OC(=O)[C@@H]4C=C(C)[C@@H](O)[C@H]5OC/C(=C\C=C\[C@@H]3C)[C@]54O)C[C@@H]2OC)O[C@@H](C)[C@@H]1O | 10 nM (inactive)
30 | Cn1nnnc1SCC1=C(C(=O)O)N2C(=O)[C@@H](NC(=O)[C@H](OC=O)c3ccccc3)[C@H]2SC1 | 10 nM (inactive)
31 | CC(=O)O[C@@H]1C[C@@H]2CC[C@@]1(C)C2(C)C | 10 nM (inactive)
32 | CC(C)CC(NC(=O)C(C)NC(=O)CNC(=O)C(NC=O)C(C)C)C(=O)NC(C)C(=O)NC(C(=O)NC(C(=O)NC(C(=O)NC(Cc1c[nH]c2ccccc12)C(=O)NC(CC(C)C)C(=O)NC(Cc1c[nH]c2ccccc12)C(=O)NC(CC(C)C)C(=O)NC(Cc1c[nH]c2ccccc12)C(=O)NC(CC(C)C)C(=O)NC(Cc1c[nH]c2ccccc12)C(=O)NCCO)C(C)C)C(C)C)C(C)C (stereo not given) | 10 nM (inactive)
33 | C[C@]12CC[C@@H]3c4ccc(O)cc4CC[C@H]3[C@@H]1C[C@H](O)[C@@H]2O | 48 nM (active)
34 | Nc1ccc(S(=O)(=O)[O-])cc1.Nc1ccc(S(=O)(=O)[O-])cc1.O.O.O.O.[Zn+2] | 10 nM (inactive)
35 | C=C(C)[C@H]1CC=C(C)CC1 | 10 nM (inactive)
36 | Cn1c2ncnc-2c(O)n(C)c1=O | 10 nM (inactive)
37 | COc1cc(/C=C/C(=O)N2CCCCCCC2)cc(OC)c1OC | 10 nM (inactive)
38 | CO[C@H]1C[C@H](O[C@@H]2/C(C)=C\C[C@@H]3C[C@@H](C[C@]4(C=C[C@H](C)[C@@H](C(C)C)O4)O3)OC(=O)[C@@H]3C=C(C)[C@@H](O)[C@H]4OC/C(=C/C=C\[C@@H]2C)[C@]43O)O[C@@H](C)[C@H]1O[C@H]1C[C@@H](OC)[C@H](NC(C)=O)[C@H](C)O1 | 10 nM (inactive)
39 | S=C1SCN(Cc2ccccc2)CN1Cc1ccccc1 | 10 nM (inactive)
40 | CC(=O)N1CCN(c2ccc(OC[C@@H]3CO[C@@](Cn4ccnc4)(c4ccc(Cl)cc4Cl)O3)cc2)CC1 | 10 nM (inactive)

Reference: PubChem BioAssay
